Assay outcomes from PubChem.
TWEAK-Fn14 inh: blocks TWEAK-Fn14 interaction in a reporter cell assay; 2% of 360,000 active; TWEAK-stimulated Fn14 reporter cells, luciferase luminescence, 8 h; inhibition, % at 10 µM; in the data active means inhibition above about 50%
TROY NFkB inh: TROY signaling inhibition. inhibition, % at 10 µM. 0.98% of 360,000 active. Q293 LMP1-TROYcd NF-kB luciferase reporter, 4 h;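 active means compounds whose plate-normalised and pattern-corrected inhibition of the luciferase reporter signal at the single screening dose is 50% or more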
HIF-2a block: HIF-2a inhibition | 786-0 RCC cells HIF-2a reporter, luciferase luminescence, overnight | inhibition, % at 18.8 µM | 0.72% of 360,000 active;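 active means inhibition of the luminescence signal of 40% or more relative to plate controls, in a single-dose primary screen at 18.75 µM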
KKLEB tox: reduces viability of KKLEB cystic fibrosis airway cells; KKLEB CF airway cells viability, ATPlite luminescence, overnight; stronger effect = lower value; cells stimulated with P. aeruginosa culture filtrate; activity change (cytotoxicity), % at 5 µM; 0.36% of 360,000 active; AID 602141;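 active means corrected activity change at or below -50% at 5 µM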
Peg3 promoter: inhibitors of Peg3 promoter. HeLa PEG-Prom luciferase reporter, luminescence, overnight. inhibition, % at 20 µM. 1.7% of 360,000 active;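 active means inhibition of at least 50% at 20 µM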
CF NFkB block: blocks PAF-induced NF-kB reporter in cystic fibrosis cells; KKLEB NF-kB-GFP reporter, GFP fluorescence overnight; inhibition, % at 5 µM; 0.86% of 360,000 active; AID 588850;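 active means at least 50% inhibition at 5 µM, scaled per plate between neutral and stimulator controls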;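 further: PAF is a Pseudomonas aeruginosa culture filtrate used as stimulus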
Each line names hits and unclear results; the compound was inactive in the other large screens. Most compounds without a hit are left out; they make up all but 4% or so of the library.

CC(OC(=O)CC1CC2CCC1C2)C(=O)Nc1cccc(S(=O)(=O)N2CCOCC2)c1 (centres undefined)	none
CCOc1cc(/C=C(\CC(=O)O)c2nc3ccccc3s2)ccc1OC	TWEAK-Fn14 inh 62
CC(C)n1nc(C(=O)Oc2ccc(Cl)cc2)c2ccccc2c1=O	TWEAK-Fn14 inh 51
Cc1cc(C)c(C)c(OC(=O)c2sc(Cl)nc2C)c1	Peg3 promoter 89.9
O=C(Nc1ccn(Cc2ccccc2F)n1)c1ccc(COc2ccccc2Cl)cc1	TWEAK-Fn14 inh 62.2, TROY NFkB inh 53.2
CN(C)c1ccc(CNC(=O)CC[C@H]2O[C@@H](n3cnc4c(NC(=O)c5ccccc5)ncnc43)[C@H](O)[C@@H]2O)cc1	none
COc1ccc(-c2cn(Cc3ccc(C(N)=O)cc3)c(-c3ccc(Cl)nc3)n2)cc1	none
CN(C(=O)CN1C(=O)/C(=C/c2ccccc2F)SC1=S)C1CCS(=O)(=O)C1 (centres undefined)	none
CN(C)CCCNc1cc(O)c2ncccc2c1	Peg3 promoter 81
O=C(NCCNC(=O)c1ccco1)c1cccc(F)c1	TROY NFkB inh 52
COc1ccc2ccccc2c1CNC(C)c1ccccc1 (centres undefined)	none
Nc1nc2ccccc2n1/N=C/c1ccc(-c2ccccc2)o1	TWEAK-Fn14 inh 53
COc1ccccc1NC(=O)CCNC(=O)c1ccc(C)cc1	none
O=C(Cc1ccc(Cl)cc1)NCCc1c[nH]c2ccccc12	none
O=C(Nc1nnc(COc2ccc(Cl)cc2)s1)c1ccc([N+](=O)[O-])cc1	none
COc1cccc(N(C(=O)c2snc(C(N)=O)c2N)C(C(=O)NCC2CCCO2)c2ccc3ncccc3c2)c1 (centres undefined)	none
CC(C)(C)n1nc(Cc2cccc3ccccc23)c2c(N)ncnc21	CF NFkB block 50
N=c1oc2cc(O)ccc2cc1C(=O)Nc1ccc(Br)cc1	TWEAK-Fn14 inh 72
NC1=NC[C@H](Cc2ccc(O)cc2)N1CCCCC1CCCCC1	none
Cc1ccc(CC2(C)C(=O)Nc3c(Cl)ccc(Cl)c32)cc1 (centres undefined)	none
CC1OC2CC(=O)OC2C2=C1C(=O)c1c(O)cccc1C2=O (centres undefined)	TWEAK-Fn14 inh 107, TROY NFkB inh 57, HIF-2a block 90, KKLEB tox -83, Peg3 promoter 103, CF NFkB block 91
COc1cccc(OCC(O)CN2CCC(CN3C(=O)c4cccc5cccc(c45)C3=O)CC2)c1 (centres undefined)	none
CC(C)(C)c1ccc(C(=O)NCc2nnc(SCC(=O)NC3CCCCC3)o2)cc1	none
COc1ccc2cc(C(N)=O)/c(=N\NC(=O)c3ccccc3)oc2c1	TWEAK-Fn14 inh 89, TROY NFkB inh 58
CC(C)CC1C(=O)N(Cc2cn(CCC3OCCO3)nn2)CCS(=O)(=O)N1Cc1ccc(-c2cccc(N(C)C)c2)cc1 (centres undefined)	none
Cc1ccc(Nc2nc(CSc3nnc(-c4ccc(F)cc4)n3C)cs2)cc1	TWEAK-Fn14 inh 64, TROY NFkB inh 59
CN(C)/C=N/C(=S)Nc1ccccc1F	TWEAK-Fn14 inh 74 (no result: TROY NFkB inh)
Cc1ccccc1NC(=O)Nc1nc(CN)cs1	none
Cn1nc(Cc2cccc3ccccc23)c(C#N)c1N	none
CC(Nc1c([N+](=O)[O-])c(=O)oc2ccccc12)C(Cl)c1ccccc1 (centres undefined)	TWEAK-Fn14 inh 50, Peg3 promoter 50
COc1ccccc1OCc1cc(C(=O)N(C)CCC2CCCCO2)no1 (centres undefined)	none
O=[N+]([O-])c1ccc(Sc2nnnn2-c2ccccc2)c(Cl)c1	none
CCOc1ccc(S(=O)(=O)Nc2ccc(C(=O)NCC(C)(C)N3CCOCC3)cc2)cc1	none
CC1CCN(C2=NC(=O)/C(=C/c3ccccc3F)S2)CC1	TWEAK-Fn14 inh 95, TROY NFkB inh 79
CN(C)P(=O)(Nc1cccc2ccccc12)Nc1cccc2ccccc12	TWEAK-Fn14 inh 76.2
CC(=O)NC(c1ccc(C(C)C)cc1)c1c(O)ccc2ccccc12 (centres undefined)	none
Cc1ccccc1-c1cnc2c(c1)C(=O)N([C@H](C)CO)C[C@@H](C)[C@H](CN(C)C(=O)c1ccncc1)O2	none
O=C(CCCNS(=O)(=O)c1ccc(F)cc1)Nc1ccc(F)cc1	TWEAK-Fn14 inh 97.2
COc1nc(C)ccc1-c1noc(-c2cccnc2)n1	none
Cc1ccc2nc(-c3ccc(NC(=S)NC4CC(C)(C)NC(C)(C)C4)cc3)sc2c1	Peg3 promoter 105
